# Publication PMC11062922 (Nature Chemical Biology, 2023)
# Where two headings read alike, the source gives them in different places.
# Columns and labels:
# Set-up in all cases: species or system human, MV4-11 + K-562 + COLO205 + SK-N-BE2 + OVCAR-8
# ATR = conditions: read-out: apparent Kd, n = 1
# MCM5 = conditions: read-out: apparent Kd; compound concentrations:100 nM and 1000 nM (sheet 'Samples'); n = 1
# AKT3 = conditions: read-out: apparent Kd, n = 1
# EIF2AK1 = conditions: read-out: apparent Kd, n = 1
# FGFR1 = conditions: read-out: apparent Kd, n = 1
# MAP3K4 = conditions: read-out: apparent Kd, n = 1
# MAP4K3 = conditions: read-out: apparent Kd, n = 1
# TAOK3 = conditions: read-out: apparent Kd, compound concentrations: 100 nM and 1000 nM (sheet 'Samples'), n = 1
# PRKCA = conditions: read-out: apparent Kd, n = 1
# PRKCQ = conditions: read-out: apparent Kd, compound concentrations: 100 nM and 1000 nM (sheet 'Samples'), n = 1
# MST1R = conditions: read-out: apparent Kd, n = 1
# AXL = conditions: read-out: apparent Kd, n = 1
# CHEK1 = conditions: read-out: apparent Kd, n = 1
# NUAK2 = conditions: read-out: apparent Kd, compound concentrations: 100 nM and 1000 nM (sheet 'Samples'), n = 1
# PAK6 = conditions: read-out: apparent Kd, n = 1
# MAP3K1 = conditions: read-out: apparent Kd, n = 1
# CDC7 = conditions: read-out: apparent Kd, n = 1
# STK26 = conditions: read-out: apparent Kd, n = 1
# AIFM1 = conditions: read-out: apparent Kd, n = 1
# MAPK1 = conditions: read-out: apparent Kd, n = 1
# [1] = compound concentrations:100 nM and 1000 nM (sheet 'Samples')
smiles,measurement,setting,value
Cc1cccc(-c2cc(-c3c[nH]nc3-c3ccccn3)ccn2)c1 [GW679395X],potency estimated from few doses,ATR; [1],784 nM
same,potency estimated from few doses,MCM5,2220 nM
Cl.Cl.Cl.c1ccc(Oc2ccc(Nc3ccnc4cc(-c5ccc(CN6CCNCC6)o5)ccc34)cc2)nc1.c1ccc(Oc2ccc(Nc3ccnc4cc(-c5ccc(CN6CCNCC6)o5)ccc34)cc2)nc1 [GW567142A],potency estimated from few doses,"AKT3; compound concentrations: 100 nM and 1000 nM (sheet 'Samples'), CATDS: 1.96345458497789E-2",1220 nM
CCN(CC)CCOc1ccc(Nc2ncc3cc(-c4c(Cl)cccc4Cl)c(=O)n(C)c3n2)cc1 [SB-601273],potency estimated from few doses,EIF2AK1; [1],802 nM
same,potency estimated from few doses,FGFR1; [1],388 nM
same,potency estimated from few doses,MAP3K4; [1],640 nM
CC(C)c1nc(-c2cccc(NS(=O)(=O)c3ccccc3)c2)c(-c2ccnc(Nc3ccc4c(c3)CN(C)CC4)n2)s1 [GSK1649598A],potency estimated from few doses,"EIF2AK1; compound concentrations: 100 nM and 1000 nM (sheet 'Samples'), CATDS: 1.2049138134939999E-2",2290 nM
same,potency estimated from few doses,"MAP4K3; compound concentrations: 100 nM and 1000 nM (sheet 'Samples'), CATDS: 1.29423166532144E-2",1570 nM
same,potency estimated from few doses,TAOK3; CATDS: 1.6812822211495999E-2,600 nM
Cn1cc(C2=C(c3cn(CCCO)c4ccccc34)C(=O)NC2=O)c2ccccc21 [RO0317377-000],potency estimated from few doses,"PRKCA; compound concentrations: 100 nM and 1000 nM (sheet 'Samples'), CATDS: 0.117489729482602",1240 nM
same,potency estimated from few doses,PRKCQ; CATDS: 9.7872401763747702E-2,2020 nM
CS(=O)(=O)CCNCc1ccc(-c2ccc3ncnc(Nc4ccc(OCc5cccc(F)c5)c(C(F)(F)F)c4)c3c2)o1 [GW576484X],potency estimated from few doses,"MST1R; compound concentrations: 100 nM and 1000 nM (sheet 'Samples'), CATDS: 4.8936571303095901E-2",2070 nM
O=C1N=C(NCc2cccs2)SC1Cc1ccc2ncccc2c1 (centres unmarked) [RO4629078-000],potency estimated from few doses,"AXL; compound concentrations: 100 nM and 1000 nM (sheet 'Samples'), CATDS: 8.9637378169906395E-3",899 nM
same,potency estimated from few doses,"CHEK1; compound concentrations: 100 nM and 1000 nM (sheet 'Samples'), CATDS: 9.1517924527920996E-3",847 nM
same,potency estimated from few doses,"FGFR1; compound concentrations: 100 nM and 1000 nM (sheet 'Samples'), CATDS: 7.8188916788292304E-3",1400 nM
same,potency estimated from few doses,NUAK2; CATDS: 9.28769092053984E-3,813 nM
same,potency estimated from few doses,"PAK6; compound concentrations: 100 nM and 1000 nM (sheet 'Samples'), CATDS: 5.6767334452466102E-2",43.4 nM
same,potency estimated from few doses,PRKCQ; CATDS: 4.8799216922885302E-2,52.1 nM
CN1C(=O)c2ccccc2N(C)c2nc(Nc3cnn(C4CCNCC4)c3)ncc21 [XMD-17-51],potency estimated from few doses,NUAK2; CATDS: 1.40993766530741E-2,1630 nM
same,potency estimated from few doses,TAOK3; CATDS: 4.0612086764621601E-2,78.3 nM
Cc1cccc(Nc2nc(NCCN)ncc2C(N)=O)c1 [GSK1292139B],potency estimated from few doses,"PRKCA; compound concentrations: 100 nM and 1000 nM (sheet 'Samples'), CATDS: 7.8456539991917998E-2",1100 nM
CCn1cc(-c2ccnc3[nH]c(-c4cccc(CN(C)C)c4)cc23)c(-c2ccc(NC(=O)N(C)C)cc2)n1 [GSK1070916],potency estimated from few doses,AXL; [1],891 nM
COc1cc(Nc2ccnc3cc(-c4ccncc4)ccc23)cc(OC)c1OC.Cl [GW494610A],potency estimated from few doses,"MST1R; compound concentrations: 100 nM and 1000 nM (sheet 'Samples'), CATDS: 2.33652063903033E-2",1280 nM
COc1ccc(Nc2nccc(N3CCC(NC(=O)Nc4ccc5c(c4)OCO5)C3)n2)cc1 (centres unmarked) [GSK1379745A],potency estimated from few doses,"CHEK1; compound concentrations: 100 nM and 1000 nM (sheet 'Samples'), CATDS: 3.4900444296342099E-2",2070 nM
CNC(=O)c1ccccc1Nc1nc(Nc2cccc(CS(C)(=O)=O)c2)ncc1C.O=CO [GSK1520489A],potency estimated from few doses,"AXL; compound concentrations: 100 nM and 1000 nM (sheet 'Samples'), CATDS: 1.37984345324301E-2",374 nM
same,potency estimated from few doses,"FGFR1; compound concentrations: 100 nM and 1000 nM (sheet 'Samples'), CATDS: 1.6795329465602301E-2",213 nM
same,potency estimated from few doses,NUAK2; CATDS: 9.7596009365087198E-3,1500 nM
Cn1cc(-c2ccc3c(c2)CCN3C(=O)Cc2cccc(Cl)c2)c2c(N)ncnc21 [GSK2606590A],potency estimated from few doses,"EIF2AK1; compound concentrations: 100 nM and 1000 nM (sheet 'Samples'), CATDS: 0.41818384912394302",679 nM
CN1CCN(Cc2ccc(NC(=O)Nc3ccc(N(C)c4ccnc(Nc5ccc(CS(C)(=O)=O)cc5)n4)cc3)cc2)CC1.Cl [GW827654A],potency estimated from few doses,"MAP3K4; compound concentrations: 100 nM and 1000 nM (sheet 'Samples'), CATDS: 3.4818891633212903E-2",1770 nM
Cn1cc(-c2cnc(N)c3c(-c4ccc5c(c4)CCN5C(=O)Cc4ccccc4)csc23)cn1 [GSK2593074A],potency estimated from few doses,MAP4K3; [1],1570 nM
same,potency estimated from few doses,MCM5,1530 nM
N#Cc1cnc2cc(-c3cnc(CNCCN4CCOCC4)s3)ccc2c1Nc1ccc(Oc2ccccc2)cc1 [GW664114X],potency estimated from few doses,"MAP3K4; compound concentrations: 100 nM and 1000 nM (sheet 'Samples'), CATDS: 5.1499823560292202E-2",914 nM
Nc1ncc(-c2cn[nH]c2)c2scc(-c3ccc4c(c3)CCN4C(=O)Cc3ccccc3)c12 [GSK2593067A],potency estimated from few doses,"MAP4K3; compound concentrations: 100 nM and 1000 nM (sheet 'Samples'), CATDS: 5.6013670337788E-2",2210 nM
COc1cc2ncn(-c3cc(OCCCc4ccccc4)c(C(N)=O)s3)c2cc1OC [GSK205189A],potency estimated from few doses,PAK6; [1],1960 nM
COc1cc2ncn(-c3cc(OCc4cccs4)c(C(N)=O)s3)c2cc1OC [GSK312948A],potency estimated from few doses,MAP3K1; [1],1470 nM
Nc1nc(N)c2nc(-c3ccccc3)[nH]c2n1 [SKF-12778],potency estimated from few doses,ATR; [1],520 nM
same,potency estimated from few doses,MCM5,2160 nM
CN1CCc2ccc(Nc3nccc(-c4c(-c5cccc(NC(=O)c6c(F)cccc6F)c5)nc5ccccn45)n3)cc2C1.Cl [GSK1010829B],potency estimated from few doses,TAOK3; CATDS: 3.3504953987682898E-2,1490 nM
CS(=O)(=O)c1ccc(-c2cnc(N)c(C(=O)Nc3ccccc3)n2)cc1 [VE-821],potency estimated from few doses,"ATR; compound concentrations: 100 nM and 1000 nM (sheet 'Samples'), CATDS: 0.19985195991101001",648 nM
Cl.Cn1c(=O)c(Cc2ccc(F)cc2F)cc2cnc(NC3CCOCC3)nc21 [RO3308757-001],potency estimated from few doses,PAK6; [1],1650 nM
COc1cc(/C=N/Nc2ncnc3[nH]ncc23)ccc1O [GW578748X],potency estimated from few doses,CHEK1; [1],592 nM
COc1cccc(-n2cnc3c(N/N=C/c4ccncc4)ncnc32)c1 [GW813360X],potency estimated from few doses,"MAP3K1; compound concentrations: 100 nM and 1000 nM (sheet 'Samples'), CATDS: 0.17625774536474501",1040 nM
N#Cc1cccc(Nc2nccc(-c3cnn4ncccc34)n2)c1 [GW778894X],potency estimated from few doses,CDC7; [1],1240 nM
same,potency estimated from few doses,PRKCA; [1],1180 nM
O=S(=O)(CCOCc1ccc(-c2ccc3ncnc(Nc4ccc(OCc5cccc(F)c5)c(Cl)c4)c3c2)o1)c1ccccc1 [GW615311X],potency estimated from few doses,"STK26; compound concentrations: 100 nM and 1000 nM (sheet 'Samples'), CATDS: 2.23099896492461E-2",2340 nM
Nc1c(C(=O)c2ccccc2)cnn1-c1ccc(F)cc1 [RO1151246-000],potency estimated from few doses,AKT3; [1],1420 nM
same,potency estimated from few doses,STK26; [1],1890 nM
COc1cccc(C2=C(c3cn(C)c4c(C)cccc34)C(=O)NC2=O)c1 [RO3301012-000],potency estimated from few doses,"CDC7; compound concentrations: 100 nM and 1000 nM (sheet 'Samples'), CATDS: 0.10055770090402801",1800 nM
COc1cc2ncn(-c3cc(OCc4sccc4Cl)c(C(N)=O)s3)c2cc1OC [GSK448459A],potency estimated from few doses,MAP3K1; [1],511 nM
Cn1cc(C2=C(c3cccc([N+](=O)[O-])c3)C(=O)NC2=O)c2ccccc21 [RO0317474-000],potency estimated from few doses,"CDC7; compound concentrations: 100 nM and 1000 nM (sheet 'Samples'), CATDS: 0.13743963750211899",1670 nM
Cl.Fc1cccc(COc2ccc(Nc3ncnc4cc(-c5ccc[nH]5)sc34)cc2Cl)c1 [GW693881A],potency estimated from few doses,"AIFM1; compound concentrations: 100 nM and 1000 nM (sheet 'Samples'), CATDS: 0.160865216132973",1350 nM
CC(=O)Nc1ccc2c(C3=C(c4cn(C)c5ccccc45)C(=O)NC3=O)cn(C)c2c1 [RO0317596-000],potency estimated from few doses,"MAPK1; compound concentrations: 100 nM and 1000 nM (sheet 'Samples'), CATDS: 0.12847476759448101",1100 nM
COc1cc(F)c(F)c(F)c1C(=O)c1cnc(NC2CCN(S(C)(=O)=O)CC2)nc1N [RO4600703-000],potency estimated from few doses,AIFM1; [1],939 nM
same,potency estimated from few doses,MAPK1; [1],1580 nM
Cn1cc(C2=C(c3cn(CCCCCO)c4ccccc34)C(=O)NC2=O)c2ccccc21 [RO0318053-000],potency estimated from few doses,"CDC7; compound concentrations: 100 nM and 1000 nM (sheet 'Samples'), CATDS: 8.0152233997933905E-2",1890 nM
NC(=O)c1cccnc1COc1cc(-c2ccc(N3CCOCC3)nc2)cc2ncccc12 [BI01125081],potency estimated from few doses,MST1R; [1],1120 nM
COc1ccc(C2=C(c3cn(C)c4ccccc34)C(=O)NC2=O)cc1OC [RO3206363-000],potency estimated from few doses,PRKCQ; CATDS: 0.114661548989235,82.8 nM
same,potency estimated from few doses,"STK26; compound concentrations: 100 nM and 1000 nM (sheet 'Samples'), CATDS: 3.3943818014748203E-2",1450 nM
CCCCCNC(=O)[C@@H]1CCCN2C(=O)CC[C@H](NC(=O)[C@H](Cc3ccc(OP(=O)(O)O)cc3)NC(C)=O)C(=O)N12 [RO0324694-000],potency estimated from few doses,AIFM1; [1],1670 nM
Cc1[nH]nc2c1N=C(c1ccccc1Cl)c1cc([N+](=O)[O-])ccc1N2 [RO0274406-000],potency estimated from few doses,"MAPK1; compound concentrations: 100 nM and 1000 nM (sheet 'Samples'), CATDS: 7.1630348262951699E-2",1230 nM
Fc1cccc(COc2ccc(Nc3ncncc3C#Cc3ccccc3)cc2Cl)c1 [GW651576X],potency estimated from few doses,"STK26; compound concentrations: 100 nM and 1000 nM (sheet 'Samples'), CATDS: 5.7539827795964102E-2",1350 nM
Cc1ccc(C(=O)NC2CC2)cc1-c1ccc2[nH]ncc2c1 [GW820759X],potency estimated from few doses,"AIFM1; compound concentrations: 100 nM and 1000 nM (sheet 'Samples'), CATDS: 0.35268476986263803",1040 nM
Fc1ccc(-c2ncn(C3CCNCC3)c2-c2ccnc(Oc3ccc4c(c3)OCO4)n2)cc1 [SB-250715],potency estimated from few doses,AKT3; [1],2290 nM
Cl.Oc1ccc2ncnc(Nc3ccc(OCc4ccccc4)cc3)c2c1 [GI262866A],potency estimated from few doses,MAPK1; [1],617 nM
COc1cc2ncn(-c3cc(O[C@H](C)c4ccccc4Cl)c(C(N)=O)s3)c2cc1OC [GSK237701A],potency estimated from few doses,MAP3K1; [1],398 nM
